According to PubChem BioAssay (EPA / NIEHS):
Results filed as inconclusive are left out. Active and inactive are the calls of the source. The calls were made as follows: active = hit-call score of the fitted dose curve at least 0.9, where 1 is the maximum; inconclusive = response in the unintended direction; inactive = score below 0.9.

Key:
[1] = target: Glycogen synthase kinase-3 beta (Homo sapiens) (UniProt P49841); experiment: NVS_ENZ_hGSK3b: NovaScreen (NVS) Enzymatic Assay for human Glycogen Synthase Kinase-3 beta (GSK3b) (AID 2283165)
Chain of Glycogen synthase kinase-3 beta (Homo sapiens) (P49841 whole entry, looked up): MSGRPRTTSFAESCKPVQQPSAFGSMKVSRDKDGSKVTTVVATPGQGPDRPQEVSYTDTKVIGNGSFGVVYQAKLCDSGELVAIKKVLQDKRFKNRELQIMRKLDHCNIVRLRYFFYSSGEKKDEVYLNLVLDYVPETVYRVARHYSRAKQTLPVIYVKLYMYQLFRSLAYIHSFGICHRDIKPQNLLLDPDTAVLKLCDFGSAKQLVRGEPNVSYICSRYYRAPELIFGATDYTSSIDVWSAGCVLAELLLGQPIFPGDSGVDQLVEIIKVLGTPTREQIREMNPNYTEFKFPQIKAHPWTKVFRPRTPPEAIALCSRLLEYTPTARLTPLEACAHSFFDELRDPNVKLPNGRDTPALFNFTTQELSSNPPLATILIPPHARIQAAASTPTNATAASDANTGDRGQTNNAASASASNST
In short: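 Recombinant enzyme with specific fluorescent substrate, 1 h, product separated by electrophoretic mobility shift. Primary duplicate screen at 25 uM; actives (e.g. 30% inhibition) followed in singleton concentration-response to 50 uM. Signal loss fitted versus DMSO.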

[2] = target: human MET Proto-Oncogene, Receptor Tyrosine Kinase (MET), MET (gene 4233) (UniProt P08581); experiment: NVS_ENZ_hMet: NovaScreen (NVS) Enzymatic Assay for human MET Proto-Oncogene, Receptor Tyrosine Kinase (MET) (AID 2283180)
In short: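 Cell-free MET kinase assay using recombinant protein and fluorescent substrate, with mobility-shift separation; read 1 h after dosing. Primary duplicate at 25 uM; actives in singleton concentration-response to 50 uM maximum. Signal loss versus DMSO.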

[3] = target: human Fibroblast Growth Factor Receptor 1 (FGFR1), FGFR1 (gene 2260) (UniProt P11362); experiment: NVS_ENZ_hFGFR1: NovaScreen (NVS) Enzymatic Assay for human Fibroblast Growth Factor Receptor 1 (FGFR1) (AID 2283159)
Chain of human Fibroblast Growth Factor Receptor 1 (FGFR1), FGFR1 (gene 2260) (P11362 whole entry, looked up): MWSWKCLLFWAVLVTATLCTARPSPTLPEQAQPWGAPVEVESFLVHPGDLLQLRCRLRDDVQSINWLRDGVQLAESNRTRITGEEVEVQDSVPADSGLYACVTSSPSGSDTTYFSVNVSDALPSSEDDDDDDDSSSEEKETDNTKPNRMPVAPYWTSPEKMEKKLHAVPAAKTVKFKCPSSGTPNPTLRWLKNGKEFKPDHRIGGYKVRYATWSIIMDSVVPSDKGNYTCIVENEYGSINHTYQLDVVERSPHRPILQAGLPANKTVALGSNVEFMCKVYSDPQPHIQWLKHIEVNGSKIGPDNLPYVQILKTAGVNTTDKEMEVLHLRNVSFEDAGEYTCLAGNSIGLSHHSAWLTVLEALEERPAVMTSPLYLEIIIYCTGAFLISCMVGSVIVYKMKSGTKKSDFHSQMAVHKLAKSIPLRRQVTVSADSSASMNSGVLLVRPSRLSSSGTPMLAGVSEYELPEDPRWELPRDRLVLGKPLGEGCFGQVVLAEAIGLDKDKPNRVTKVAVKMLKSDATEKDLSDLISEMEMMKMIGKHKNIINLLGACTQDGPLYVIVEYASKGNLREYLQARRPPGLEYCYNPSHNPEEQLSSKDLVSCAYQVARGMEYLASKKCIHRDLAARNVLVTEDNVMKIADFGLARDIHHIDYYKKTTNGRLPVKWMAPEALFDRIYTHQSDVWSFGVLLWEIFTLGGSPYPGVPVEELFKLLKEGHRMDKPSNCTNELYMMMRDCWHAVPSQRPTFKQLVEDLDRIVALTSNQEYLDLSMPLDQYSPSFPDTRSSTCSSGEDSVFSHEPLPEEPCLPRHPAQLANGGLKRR
In short: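 Cell-free recombinant kinase with fluorescent substrate, product separated by electrophoretic mobility shift; read 1 hour after dosing, loss of signal relative to DMSO. Initial screen in duplicate at 25 uM, actives followed in concentration series.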

[4] = target: Histone deacetylase 3 (Homo sapiens) (UniProt O15379); experiment: NVS_ENZ_hHDAC3: NovaScreen (NVS) Enzymatic Assay for human Histone Deacetylase 3 (HDAC3) (AID 2283163)
Chain of Histone deacetylase 3 (Homo sapiens) (O15379 whole entry, looked up): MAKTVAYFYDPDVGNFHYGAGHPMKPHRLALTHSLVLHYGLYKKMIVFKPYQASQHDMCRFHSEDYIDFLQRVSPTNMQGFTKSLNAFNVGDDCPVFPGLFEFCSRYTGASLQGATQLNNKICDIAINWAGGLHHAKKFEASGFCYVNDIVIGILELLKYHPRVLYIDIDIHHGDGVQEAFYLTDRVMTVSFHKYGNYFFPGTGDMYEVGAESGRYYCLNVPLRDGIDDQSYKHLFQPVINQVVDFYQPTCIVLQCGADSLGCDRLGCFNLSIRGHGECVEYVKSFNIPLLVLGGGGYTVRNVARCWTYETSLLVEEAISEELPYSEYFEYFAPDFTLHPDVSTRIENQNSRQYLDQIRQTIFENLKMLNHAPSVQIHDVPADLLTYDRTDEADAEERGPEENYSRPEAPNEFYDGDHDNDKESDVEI
In short: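 Recombinant human HDAC3 with fluorescent substrate, 1 h after dosing; product separated from substrate by electrophoretic mobility shift and read by fluorescence. Primary screen at 25 uM in duplicate; actives (e.g. ≥30% inhibition) retested in concentration-response up to 50 uM.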

[5] = target: Protein deacetylase HDAC6 (Homo sapiens) (UniProt Q9UBN7); experiment: NVS_ENZ_hHDAC6: NovaScreen (NVS) Enzymatic Assay for human Histone Deacetylase 6 (HDAC6) (AID 2283164)
Chain of Protein deacetylase HDAC6 (Homo sapiens) (Q9UBN7 whole entry, looked up): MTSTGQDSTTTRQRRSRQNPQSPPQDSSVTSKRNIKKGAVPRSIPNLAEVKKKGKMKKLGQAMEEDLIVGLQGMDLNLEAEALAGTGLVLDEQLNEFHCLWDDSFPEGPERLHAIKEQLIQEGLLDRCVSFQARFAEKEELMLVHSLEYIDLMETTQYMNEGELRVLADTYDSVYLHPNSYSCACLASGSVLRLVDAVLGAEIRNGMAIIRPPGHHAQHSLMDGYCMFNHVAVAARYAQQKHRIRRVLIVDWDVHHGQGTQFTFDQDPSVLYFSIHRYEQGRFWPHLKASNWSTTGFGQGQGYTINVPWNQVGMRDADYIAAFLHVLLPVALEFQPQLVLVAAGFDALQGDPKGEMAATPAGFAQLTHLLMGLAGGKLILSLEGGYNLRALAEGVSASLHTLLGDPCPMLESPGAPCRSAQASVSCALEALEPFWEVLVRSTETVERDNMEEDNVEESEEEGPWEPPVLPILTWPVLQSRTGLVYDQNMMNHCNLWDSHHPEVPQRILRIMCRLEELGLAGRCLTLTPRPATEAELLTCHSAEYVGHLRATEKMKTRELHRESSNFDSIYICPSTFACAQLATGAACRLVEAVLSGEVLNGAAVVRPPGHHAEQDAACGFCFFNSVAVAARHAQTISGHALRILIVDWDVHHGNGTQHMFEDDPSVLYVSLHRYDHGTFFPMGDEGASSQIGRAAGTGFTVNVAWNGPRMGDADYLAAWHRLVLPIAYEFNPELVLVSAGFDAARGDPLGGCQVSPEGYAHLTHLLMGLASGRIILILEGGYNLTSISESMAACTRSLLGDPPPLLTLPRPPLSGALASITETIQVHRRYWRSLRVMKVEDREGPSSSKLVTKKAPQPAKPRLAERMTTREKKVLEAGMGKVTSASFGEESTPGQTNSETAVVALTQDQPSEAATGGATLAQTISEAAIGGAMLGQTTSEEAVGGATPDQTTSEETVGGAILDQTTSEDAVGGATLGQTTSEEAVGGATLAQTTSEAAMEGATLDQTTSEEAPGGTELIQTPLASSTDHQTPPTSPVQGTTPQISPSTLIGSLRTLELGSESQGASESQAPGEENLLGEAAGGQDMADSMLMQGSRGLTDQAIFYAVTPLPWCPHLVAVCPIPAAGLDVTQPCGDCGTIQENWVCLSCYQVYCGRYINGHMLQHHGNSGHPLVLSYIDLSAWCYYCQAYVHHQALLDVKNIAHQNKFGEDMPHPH
In short: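 Recombinant human HDAC6 with fluorescent substrate, 1 h; product separated from substrate by electrophoretic mobility shift. Primary screen in duplicate at 25 uM; actives retested singly in concentration-response up to 50 uM, fitted relative to DMSO.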

[6] = target: human Janus Kinase 2 (Jak2), JAK2 (gene 3717) (UniProt O60674); experiment: NVS_ENZ_hJak2: NovaScreen (NVS) Enzymatic Assay for human Janus Kinase 2 (Jak2) (AID 2283169)
Chain of human Janus Kinase 2 (Jak2), JAK2 (gene 3717) (O60674 whole entry, looked up): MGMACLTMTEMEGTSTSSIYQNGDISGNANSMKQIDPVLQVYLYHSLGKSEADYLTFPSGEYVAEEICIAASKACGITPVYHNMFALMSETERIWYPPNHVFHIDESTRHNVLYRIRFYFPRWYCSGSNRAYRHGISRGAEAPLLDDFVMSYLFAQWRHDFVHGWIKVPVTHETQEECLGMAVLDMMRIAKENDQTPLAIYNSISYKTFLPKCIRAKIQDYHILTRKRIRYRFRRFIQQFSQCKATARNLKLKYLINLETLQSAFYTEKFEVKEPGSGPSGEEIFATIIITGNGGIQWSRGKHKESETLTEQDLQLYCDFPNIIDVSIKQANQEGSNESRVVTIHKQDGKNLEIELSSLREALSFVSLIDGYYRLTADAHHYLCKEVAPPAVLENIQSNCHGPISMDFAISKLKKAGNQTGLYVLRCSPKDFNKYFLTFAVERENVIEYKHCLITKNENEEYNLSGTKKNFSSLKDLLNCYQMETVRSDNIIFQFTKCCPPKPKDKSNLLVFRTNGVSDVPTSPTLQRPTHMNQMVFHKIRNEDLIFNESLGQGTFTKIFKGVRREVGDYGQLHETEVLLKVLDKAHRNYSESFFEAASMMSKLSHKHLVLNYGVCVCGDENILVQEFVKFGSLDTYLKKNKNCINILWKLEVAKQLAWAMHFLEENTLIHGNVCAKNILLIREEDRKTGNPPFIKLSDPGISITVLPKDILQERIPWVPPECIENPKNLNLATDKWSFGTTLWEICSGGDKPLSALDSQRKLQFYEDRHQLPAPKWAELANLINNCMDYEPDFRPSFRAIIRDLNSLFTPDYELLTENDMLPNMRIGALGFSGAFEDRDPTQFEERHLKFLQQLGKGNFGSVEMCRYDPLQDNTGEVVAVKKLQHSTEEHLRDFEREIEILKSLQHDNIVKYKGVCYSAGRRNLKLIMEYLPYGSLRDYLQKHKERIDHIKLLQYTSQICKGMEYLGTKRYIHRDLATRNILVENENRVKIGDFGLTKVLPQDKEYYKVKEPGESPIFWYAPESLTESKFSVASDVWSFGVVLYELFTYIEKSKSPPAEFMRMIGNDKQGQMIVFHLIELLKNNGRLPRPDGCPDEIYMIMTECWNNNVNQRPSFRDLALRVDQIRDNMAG
In short: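 Cell-free recombinant human JAK2 enzyme activity assay, fluorescence/electrophoretic mobility shift read 1 h after dosing. Screened in duplicate at 25 uM, then concentration-response up to 50 uM; activity as signal loss relative to DMSO.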

[7] = target: human c-Jun N-terminal Kinases (JNK2), MAPK9 (gene 5601) (UniProt P45984); experiment: NVS_ENZ_hJNK2: NovaScreen (NVS) Enzymatic Assay for human c-Jun N-terminal Kinases (JNK2) (AID 2283171)
In short: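 Cell-free recombinant human JNK2 activity assay; fluorescent substrate and product separated by electrophoretic mobility shift, read 1 h after dosing. Primary duplicate screen at 25 uM; actives run in concentration-response up to 50 uM, relative to DMSO.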

[8] = target: Mitogen-activated protein kinase 3 (Homo sapiens) (UniProt P27361); experiment: NVS_ENZ_hMAPK3: NovaScreen (NVS) Enzymatic Assay for human Mitogen-Activated Protein Kinase 3 (MAPK 3) (AID 2283177)
Chain of Mitogen-activated protein kinase 3 (Homo sapiens) (P27361 whole entry, looked up): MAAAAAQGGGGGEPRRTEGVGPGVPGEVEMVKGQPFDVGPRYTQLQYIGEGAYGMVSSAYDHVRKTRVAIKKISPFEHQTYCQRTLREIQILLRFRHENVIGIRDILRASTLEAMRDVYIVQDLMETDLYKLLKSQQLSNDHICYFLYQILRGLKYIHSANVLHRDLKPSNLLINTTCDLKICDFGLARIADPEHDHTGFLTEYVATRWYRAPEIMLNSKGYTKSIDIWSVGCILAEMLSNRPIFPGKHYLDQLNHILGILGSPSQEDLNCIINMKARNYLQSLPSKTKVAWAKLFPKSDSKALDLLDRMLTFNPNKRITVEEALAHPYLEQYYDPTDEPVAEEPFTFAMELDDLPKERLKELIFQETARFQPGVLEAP
In short: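 Cell-free enzymatic assay with recombinant protein and specific substrate; fluorescence and electrophoretic mobility shift read-out 1 h after dosing. Primary screen duplicate at 25 uM; actives then run in concentration-response up to 50 uM, loss of signal versus DMSO.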

[9] = target: human MAP Kinase-Activated Protein Kinase 2 (MAPKAPK2), MAPKAPK2 (gene 9261) (UniProt P49137); experiment: NVS_ENZ_hMAPKAPK2: NovaScreen (NVS) Enzymatic Assay for human MAP Kinase-Activated Protein Kinase 2 (MAPKAPK2) (AID 2283178)
Chain of human MAP Kinase-Activated Protein Kinase 2 (MAPKAPK2), MAPKAPK2 (gene 9261) (P49137 whole entry, looked up): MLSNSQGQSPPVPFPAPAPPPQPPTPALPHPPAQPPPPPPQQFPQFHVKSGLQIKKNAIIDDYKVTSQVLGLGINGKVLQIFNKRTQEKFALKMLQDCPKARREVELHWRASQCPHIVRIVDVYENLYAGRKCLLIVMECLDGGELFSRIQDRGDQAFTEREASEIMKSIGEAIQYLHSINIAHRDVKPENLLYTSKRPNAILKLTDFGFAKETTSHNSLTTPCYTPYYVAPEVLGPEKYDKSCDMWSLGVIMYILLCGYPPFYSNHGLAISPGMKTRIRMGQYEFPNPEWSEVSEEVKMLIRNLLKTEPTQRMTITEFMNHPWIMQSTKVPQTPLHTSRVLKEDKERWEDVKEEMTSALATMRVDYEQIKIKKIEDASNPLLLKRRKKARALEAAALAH
In short: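 Cell-free recombinant human MAPKAPK2 activity measured by fluorescence with electrophoretic mobility shift separation of substrate and product, 1 hr after dosing. Loss of signal versus DMSO; primary screen at 25 uM, concentration-response up to 50 uM.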

[10] = target: human IkappaB Kinase alpha (IKKa), CHUK (gene 1147) (UniProt O15111); experiment: NVS_ENZ_hIKKa: NovaScreen (NVS) Enzymatic Assay for human IkappaB Kinase alpha (IKKa) (AID 2283167)
In short: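 Cell-free recombinant human IKKa with fluorescent substrate, product separated by electrophoretic mobility shift; read 1 hour after dosing. Primary screen duplicate at 25 uM, actives then concentration-response up to 50 uM; loss of signal relative to DMSO.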

[11] = target: human Mitogen-Activated Protein Kinase 1 (MAPK 1), MAPK1 (gene 5594) (UniProt P28482); experiment: NVS_ENZ_hMAPK1: NovaScreen (NVS) Enzymatic Assay for human Mitogen-Activated Protein Kinase 1 (MAPK 1) (AID 2283175)
In short: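 Cell-free recombinant human MAPK1 enzymatic assay, fluorescence/electrophoretic mobility shift read at 1 h; loss of signal vs DMSO. Primary screen in duplicate at 25 uM; actives (e.g. ≥30% inhibition) run as concentration-response up to 50 uM.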

Clc1ccc(Cl)cc1
outcome [1]: inactive

COc1ccc(O)c(C(C)(C)C)c1
outcome [1]: inactive

Cc1ccccc1[N+](=O)[O-]
outcome [1]: inactive | outcome [2]: inactive

c1cc2ccc3cccc4ccc(c1)c2c34
outcome [3]: inactive | outcome [4]: inactive | outcome [5]: inactive

Cc1cc2c3c(c1)C(c1ccccc1)=N[C@@H](NC(=O)c1ccncc1)C(=O)N3CC2
outcome [3]: inactive | outcome [6]: inactive

C=CC(N)=O
outcome [1]: inactive

CC(C)C(=O)OCC(C)(C)C(OC(=O)C(C)C)C(C)C (configuration not stated)
outcome [1]: inactive | outcome [6]: inactive | outcome [7]: inactive | outcome [8]: inactive | outcome [9]: inactive

CCOP(=S)(OCC)SCSC(C)(C)C
outcome [4]: inactive

Cc1ccc(O)c(C)c1
outcome [1]: inactive | outcome [2]: inactive

Cc1ccccc1O
outcome [1]: inactive

CCOCCOC(C)=O
outcome [5]: inactive | outcome [9]: inactive

ClC1=C(Cl)[C@]2(Cl)[C@@H]3[C@@H](Cl)[C@H]4O[C@H]4[C@@H]3C1(Cl)C2(Cl)Cl
outcome [8]: inactive

O=S(=O)(O)C(F)(F)C(F)(F)C(F)(F)C(F)(F)C(F)(F)C(F)(F)F
outcome [3]: inactive | outcome [5]: inactive | outcome [10]: inactive | outcome [6]: inactive | outcome [11]: inactive | outcome [8]: inactive | outcome [9]: inactive

C1CC2OC2CC1C1CO1 (configuration not stated)
outcome [1]: inactive

Cc1cc(O)ccc1Cl
outcome [1]: inactive

CCC(C)c1cc([N+](=O)[O-])cc([N+](=O)[O-])c1O (configuration not stated)
outcome [3]: inactive
